Data as given in the supplement of paper PMC3334620.
Over roughly 33,000 sequences, “E-score (-0.5 to 0.5)” has its median near -0.017; the highest 2% begin near 0.3. Many of the other results were omitted from the sample, so the highest values are more common in it than they were.

Biological target: T1, Sut1 (UniProt P53032)
T1 sequence: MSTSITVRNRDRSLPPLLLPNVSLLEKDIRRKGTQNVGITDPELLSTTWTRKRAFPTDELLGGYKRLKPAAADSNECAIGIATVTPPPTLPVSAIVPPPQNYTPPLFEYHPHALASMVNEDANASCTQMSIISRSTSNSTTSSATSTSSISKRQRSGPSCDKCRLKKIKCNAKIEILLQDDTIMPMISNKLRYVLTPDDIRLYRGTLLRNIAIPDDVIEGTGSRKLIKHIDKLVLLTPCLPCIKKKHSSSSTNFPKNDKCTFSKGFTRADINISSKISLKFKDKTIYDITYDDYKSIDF
Assay: PBM E-score (8-mer binding enrichment) (E-score (-0.5 to 0.5)); higher = stronger / more preferred TF binding
Details: protein concentration: 200 nM; construct: GST-full length
Protocol: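 Universal 'all 10-mer' protein binding microarrays (Agilent AMADID 015681) probed with GST-tagged S. cerevisiae TFs (full-length or DBD) made by in vitro transcription/translation (PURExpress), about 100-200 nM. Bound TF was detected with fluorescent anti-GST. Each ungapped 8-mer (which stands for itself and its reverse complement) is scored by the PBM enrichment score (E-score), a modified Wilcoxon-Mann-Whitney statistic from -0.5 to +0.5, computed with the Universal PBM Analysis Suite. Scale: above 0.35 generally sequence-specific binding.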

Row | Sequence | PBM E-score
1 | GATTATTA | 0.229
2 | GATACGGC | -0.104
3 | GTAATTAA | 0.161
4 | GCTCTTAC | 0.132
5 | AGGGAGGG | -0.158
6 | TACGGAAA | 0.278
7 | CACCGTAA | 0.0107
8 | AGTTTACA | 0.106
9 | AATGTCCA | 0.0363
10 | ATATAGGA | 0.0279
11 | AGAAAAAG | 0.138
12 | AGCGGAGA | 0.325
13 | AAGCTCCT | -0.112
14 | ATGCGCTA | -0.0278
15 | AATTCGGC | -0.0483
16 | GATTGAAC | 0.00278
17 | CAAGCAAC | -0.124
18 | CGGAAATC | 0.212
19 | AGCCTACG | -0.109
20 | CTTAGCCC | -0.129
21 | GAGCTATC | -0.0645
22 | CAACCGGA | 0.338
23 | CATGCAGA | -0.15
24 | CAATGCTC | -0.0941
25 | AAAGGGTA | -0.054

Row | Sequence | PBM E-score
26 | GATATTGA | 0.234
27 | TCTCCAAA | -0.0978
28 | AAAATGAT | 0.342
29 | CGGCGTAG | -0.176
30 | CACCGGCC | -0.231
31 | GCAATTGC | -0.0673
32 | TCCGATAA | 0.387
33 | AGGTGTGG | -0.0561
34 | GGACTTGA | 0.339
35 | GCGGACTA | 0.404
36 | GTGGGGAA | 0.0142
37 | ACTCCGTC | 0.48
38 | ACCTTCGC | -0.0159
39 | AATAAGTC | 0.0835
40 | ACCTTGAC | -0.143
41 | ACGGAGTG | 0.42
42 | AATCGCCA | -0.0545
43 | AAGGTTGA | 0.0981
44 | GGAGTTAA | 0.337
45 | AGCCAAAT | 0.14
46 | GTAAAATA | 0.145
47 | AGGCGACC | -0.207
48 | TCAACGGA | 0.246
49 | ACCGGAGT | 0.492
50 | ATTCCGGA | 0.42

Row | Sequence | PBM E-score
51 | CCGGAGTA | 0.49
52 | ATTAGATA | 0.175
53 | GCAACTAC | 0.0638
54 | CAGCCTGC | -0.224
55 | GGCTGACC | -0.205
56 | CCAACCAG | -0.187
57 | GCCAAGCC | -0.0191
58 | TGGAATAA | 0.122
59 | CATAAAAA | 0.161
60 | ATACGGGC | -0.126
61 | CACTATCA | -0.0232
62 | GGGACATA | -0.0931
63 | ATATAACA | 0.309
64 | AGATTGAG | 0.0927
65 | GACACTCC | 0.314
66 | GTACGTCA | -0.0804
67 | AGCGTAGC | -0.0963
68 | ATCCTTCG | 0.0447
69 | CAAAGTCC | 0.282
70 | AAGAAATA | 0.177
71 | AACGGACC | 0.191
72 | GAACTTTA | 0.145
73 | ATATATAG | 0.329
74 | AAAATTAC | 0.237
75 | AAAACTAT | 0.231

Row | Sequence | PBM E-score
76 | CCCTGGGC | -0.324
77 | CGGATGCA | -0.0215
78 | CTCACAGC | -0.051
79 | GAATTCGA | 0.0801
80 | CTATCCAA | 0.057
81 | TCATACAA | 0.304
82 | CTTGTATA | 0.166
83 | CATGAGAA | 0.0161
84 | GATGCTAA | 0.0485
85 | CGGAGTAG | 0.49
86 | CTCGGACA | 0.354
87 | CATTATTC | 0.231
88 | CCTAATTA | 0.039
89 | AAATAATC | 0.235
90 | ACTTATAT | 0.325
91 | AGAGGCTC | -0.103
92 | TCCTTCGA | 0.11
93 | AATAGCTG | 0.0185
94 | AACTATCT | 0.0634
95 | ACTCCGGC | 0.489
96 | TGATTTAA | 0.3
97 | AGCCGGTG | 0.00841
98 | CCCCGTCC | -0.194
99 | TAATATCA | 0.306
100 | AGTCCGTA | 0.445

Row | Sequence | PBM E-score
101 | CAGCCTGA | -0.275
102 | TAGCTATA | -0.0172
103 | AGAATCCA | 0.00183
104 | AAATAAGT | 0.109
105 | CATACGGC | -0.156
106 | ACTCCCCG | 0.196
107 | GCGTCTAA | -0.155
108 | ACTTCAAG | 0.0849
109 | CTATAACC | -0.00144
110 | ACGTTTGA | 0.132
111 | GGCGAGCC | -0.157
112 | ATTTTATC | 0.321
113 | GCCCGCGA | -0.0595
114 | AGTCAAAC | -0.135
115 | ACCGGAAC | 0.29
116 | CGGATAAC | 0.264
117 | TAACCGCA | 0.0567
118 | ATTAGATG | 0.303
119 | CTGCGTTC | 0.0373
120 | ACATTTAC | 0.168
121 | CTCCGGGA | 0.436
122 | ACTTCGGC | 0.14
123 | GAGTTAAA | 0.13
124 | AAATCCGG | 0.36
125 | AGTCCTAT | 0.0983

Row | Sequence | PBM E-score
126 | AAACGGGA | 0.159
127 | AATTGCGT | 0.134
128 | TATGCTGA | 0.175
129 | AGAGTTAA | 0.0656
130 | AGTAAACG | -0.0776
131 | TACTCTCA | 0.0648
132 | AAATAATA | 0.311
133 | AATCCATA | 0.108
134 | AGAGAGTA | -0.0447
135 | GATACGGA | 0.364
136 | CGCCGGAG | 0.391
137 | CAATTTTA | 0.234
138 | CAATTTCA | 0.00344
139 | CGGCTTTA | 0.0621
140 | GGCGGAGA | 0.23
141 | AGTCTCCG | 0.316
142 | AATAATAC | 0.202
143 | TTCCGGAA | 0.395
144 | AAAACAAA | 0.312
145 | CCAAATCC | 0.0309
146 | CATCCGGG | -0.0527
147 | AGGGGTAT | -0.217
148 | GCCGTCCA | 0.00979
149 | GTCCGCAA | 0.298
150 | CGGACTTA | 0.492

Row | Sequence | PBM E-score
151 | GTTTGGCA | -0.0612
152 | TATGAACA | 0.0917
153 | ATCCCAGC | -0.107
154 | GTCCGTGA | 0.251
155 | AACCTTTG | 0.0541
156 | AAACTCCT | 0.016
157 | TAAACGAA | 0.263
158 | CGGGAGCA | -0.0121
159 | AGAAATGG | -0.012
160 | AGGGCTGA | -0.161
161 | GTTCGGAA | 0.289
162 | ATGATTTA | 0.222
163 | CGATTGAG | -0.0533
164 | TCGACAAA | 0.213
165 | AAGTGAGC | -0.0565
166 | CATCGGTC | -0.106
167 | CTATAACA | 0.0773
168 | CGCGCAAC | -0.114
169 | ATTGAGTG | 0.0241
170 | GAGTTATA | 0.2
171 | CAGTCCGC | 0.196
172 | CTCTCCGA | 0.257
173 | AGTATCGG | 0.176
174 | CTTTTCTC | 0.107
